Assay [1] is described as follows: small molecules captured by biotinylated probe aFSTL3 – biochemical, small-molecule microarray, fluorescence 635/667, stem cell growth factor project, primary screen (AID 1064).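 Further: measures binding of the biotinylated anti-FSTL3 antibody to printed compounds.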 Particulars: higher = more signal.
Assay [2] can be described thus: binders from COS7 lysate, DM2A8 probe, primary screen, torsin A project, cell lysate, small-molecule microarray, fluorescence 635/667 (AID 1065). Particulars: higher = more signal, COS7 lysate expressing mutant human TOR1A.
The nature of assay [3]: small molecules captured by biotinylated probe aFGF2 – biochemical, small-molecule microarray, fluorescence 635/667, stem cell growth factor project, primary screen (AID 1067).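 Further: measures binding of biotinylated aFGF2 protein to printed compounds on slides; z-score merges feature fluorescence and signal-to-noise across triplicate slides.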 Particulars: higher = more signal.
Assay [4] in a line: small molecules captured by biotinylated probe aFGF10 – biochemical, small-molecule microarray, fluorescence 635/667, stem cell growth factor project, primary screen (AID 1071).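 Further: score merges 667 nm spot intensity and signal to noise from triplicate slides.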 Particulars: higher = more signal.
The target of assay [5] is Neurogenic locus notch homolog protein 2 (Homo sapiens) (UniProt Q04721). Kind of assay: small molecules binding Notch2 protein – biochemical, small-molecule microarray, 635 nm fluorescence, stem cell growth factors, primary screen (AID 1073). Particulars: higher = more signal.
Assay [6] has as its target Pro-neuregulin-1, membrane-bound isoform (Homo sapiens) (UniProt Q02297). Kind of assay: small molecules binding neuregulin-1 protein – biochemical, small-molecule microarray, fluorescence 635/667, psychiatric disease protein project, primary screen (AID 1075).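 Further: score combines 667 nm spot fluorescence with signal to noise.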 Particulars: NRG1 binding, 635 nm fluorescence, higher = more signal.
The subject of assay [7] is Neuregulin-1 EGF-like domain. The assay can be described thus: small molecules binding NRG1 EGF domain – biochemical, small-molecule microarray, 635 nm fluorescence, primary screen (AID 1081).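 Further: binding of the protein to compounds printed on small-molecule microarray slides.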 Particulars: higher = more signal.
The nature of assay [8]: FRG1 expression reporter modulators in myotubes – cell-based, C2C12 myotubes, firefly/Renilla luciferase, luminescence, FRG1 inhibition for FSHD, primary screen (AID 1084). Particulars: FRG1 promoter luciferase, higher = more signal, called active from +8 up or from −8 down.
A short description of assay [9]: small molecules captured by biotinylated probe aFST – biochemical, small-molecule microarray, fluorescence 635/667, stem cell growth factor project, primary screen (AID 1086).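 Further: score merges 667 nm fluorescence with signal-to-noise of each printed compound spot.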 Particulars: higher = more signal.
A short description of assay [10]: binders of probe aHhip on microarray, primary screen, stem cell growth factor project, biochemical, small-molecule microarray, fluorescence 635/667 (AID 1087).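 Further: score merges spot fluorescence at 667nm with spot signal to noise ratio.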 Particulars: higher = more signal.
Assay [11] has as its system PRMT1 (protein arginine N-methyltransferase 1). Kind of assay: small molecules binding arginine methyltransferase PRMT1 – biochemical, small-molecule microarray, 635 nm fluorescence, primary screen (AID 1088).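 Further: binding of Prmt1 protein to compounds spotted on small-molecule microarray slides.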 Particulars: higher = more signal.
Assay [12] is described as follows: growth effects on S. cerevisiae YJM789 – YJM789 clinical isolate, OD600, 24 h, basal, primary screen (AID 1089).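 Further: growth of clinical yeast isolate S. cerevisiae YJM 789 seeded 1000 cells per well; test concentration not given here.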 Particulars: higher = more signal, called active from +8 up or from −8 down.
Assay [13] in a line: S. pombe growth modifiers, basal conditions – strain 972, OD600, 24 h, no modulator, primary screen (AID 1090).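 Further: basal condition with compound alone and no growth modifier present; test concentration not given here.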 Particulars: S. pombe 972 growth, higher = more signal, called active from +8 up or from −8 down.
Assay [14] can be described thus: budding yeast growth modifiers under rapamycin – strain BY4716, OD600, 96 h, primary screen (AID 1091). Further: test concentration not given here. Particulars: S. cerevisiae BY4716 + rapamycin, higher = more signal, called active from +8 up or from −8 down.
For assay [15], the target named is Torsin-1A-interacting protein 2 (Homo sapiens) (UniProt Q8NFQ8). The assay can be described thus: small molecules binding lysate-expressed LULL1 – cell lysate, human LULL1 lysate, 635/667 nm fluorescence, primary screen (AID 1092).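 Further: probe is lysate of COS7 cells overexpressing human LULL1; score merges per-feature 667 nm fluorescence with signal-to-noise.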 Particulars: small-molecule microarray, hLULL1 lysate binding, 635 nm fluorescence; higher = more signal.
Sequence of Torsin-1A-interacting protein 2 (Homo sapiens) (Q8NFQ8 whole entry, looked up): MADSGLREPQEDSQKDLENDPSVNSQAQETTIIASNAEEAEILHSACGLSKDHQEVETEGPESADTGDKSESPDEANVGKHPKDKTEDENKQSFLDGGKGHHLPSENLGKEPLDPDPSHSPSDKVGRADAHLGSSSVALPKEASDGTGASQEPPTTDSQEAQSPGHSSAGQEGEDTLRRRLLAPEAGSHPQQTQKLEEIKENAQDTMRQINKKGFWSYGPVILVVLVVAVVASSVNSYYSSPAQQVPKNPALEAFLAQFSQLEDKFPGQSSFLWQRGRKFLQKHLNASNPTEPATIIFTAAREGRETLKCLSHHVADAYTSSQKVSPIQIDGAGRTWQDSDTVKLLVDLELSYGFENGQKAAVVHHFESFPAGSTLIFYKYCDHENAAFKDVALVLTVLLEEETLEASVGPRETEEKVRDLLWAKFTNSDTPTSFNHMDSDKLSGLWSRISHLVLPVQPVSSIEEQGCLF
The nature of assay [16]: optical density change of DRC41 E. coli – strain DRC41, OD650, 24 h, E. coli filamentation project, primary screen (AID 1093).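 Further: MC1000 strain lacking acrAB efflux and sulA so SOS filamentation is blocked; test concentration not given here.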 Particulars: E. coli DRC41 growth, higher = more signal, called active from +8 up or from −8 down.
Assay [17] in a line: probe aLefty2 binding to arrayed compounds – biochemical, biotinylated probe, 635/667 nm fluorescence, primary screen (AID 1094).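 Further: score merges spot fluorescence near 667 nm with spot signal-to-noise ratio.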 Particulars: small-molecule microarray, higher = more signal.
Assay [18] deals with Noggin (protein binding on small-molecule microarray). Kind of assay: small molecules binding Noggin protein – biochemical, 635/667 nm fluorescence, primary screen (AID 1095).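 Further: score merges 667 nm feature fluorescence with signal to noise over triplicate slides.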 Particulars: 635 nm fluorescence, higher = more signal.
Assay [19] has as its target Neurogenic locus notch homolog protein 3 (Homo sapiens) (UniProt Q9UM47). The assay can be described thus: small molecules binding NOTCH3 protein – biochemical, 635/667 nm fluorescence, primary screen (AID 1096). Particulars: small-molecule microarray, 635 nm fluorescence, higher = more signal.
The nature of assay [20]: probe aEGFR binding to arrayed compounds – biochemical, biotinylated probe, 635/667 nm fluorescence, primary screen (AID 1097).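 Further: probe is a biotinylated anti-EGFR antibody binding compounds printed on slides; score combines fluorescence near 667 nm and signal to noise of each spot.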 Particulars: small-molecule microarray, higher = more signal.

The source made the active and inactive calls.

Sequence of Pro-neuregulin-1, membrane-bound isoform (Homo sapiens) (Q02297 whole entry, looked up, the tested form may be a part, canonical isoform): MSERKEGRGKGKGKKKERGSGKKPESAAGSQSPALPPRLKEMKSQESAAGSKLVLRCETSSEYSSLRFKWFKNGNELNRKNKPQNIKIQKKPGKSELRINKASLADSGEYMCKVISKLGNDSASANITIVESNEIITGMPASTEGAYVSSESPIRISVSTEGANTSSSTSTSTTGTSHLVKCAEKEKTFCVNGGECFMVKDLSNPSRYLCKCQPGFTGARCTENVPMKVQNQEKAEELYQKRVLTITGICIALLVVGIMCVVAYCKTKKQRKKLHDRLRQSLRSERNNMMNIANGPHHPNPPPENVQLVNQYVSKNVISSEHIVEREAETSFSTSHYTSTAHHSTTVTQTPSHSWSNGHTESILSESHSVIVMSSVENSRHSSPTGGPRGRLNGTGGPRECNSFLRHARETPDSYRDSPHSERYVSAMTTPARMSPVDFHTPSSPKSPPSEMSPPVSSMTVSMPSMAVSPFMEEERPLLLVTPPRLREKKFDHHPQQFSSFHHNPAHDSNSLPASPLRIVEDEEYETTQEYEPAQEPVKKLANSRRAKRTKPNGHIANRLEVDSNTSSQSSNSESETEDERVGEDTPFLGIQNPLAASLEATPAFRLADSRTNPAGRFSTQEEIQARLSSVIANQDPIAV
Sequence of Neurogenic locus notch homolog protein 3 (Homo sapiens) (Q9UM47 whole entry, looked up): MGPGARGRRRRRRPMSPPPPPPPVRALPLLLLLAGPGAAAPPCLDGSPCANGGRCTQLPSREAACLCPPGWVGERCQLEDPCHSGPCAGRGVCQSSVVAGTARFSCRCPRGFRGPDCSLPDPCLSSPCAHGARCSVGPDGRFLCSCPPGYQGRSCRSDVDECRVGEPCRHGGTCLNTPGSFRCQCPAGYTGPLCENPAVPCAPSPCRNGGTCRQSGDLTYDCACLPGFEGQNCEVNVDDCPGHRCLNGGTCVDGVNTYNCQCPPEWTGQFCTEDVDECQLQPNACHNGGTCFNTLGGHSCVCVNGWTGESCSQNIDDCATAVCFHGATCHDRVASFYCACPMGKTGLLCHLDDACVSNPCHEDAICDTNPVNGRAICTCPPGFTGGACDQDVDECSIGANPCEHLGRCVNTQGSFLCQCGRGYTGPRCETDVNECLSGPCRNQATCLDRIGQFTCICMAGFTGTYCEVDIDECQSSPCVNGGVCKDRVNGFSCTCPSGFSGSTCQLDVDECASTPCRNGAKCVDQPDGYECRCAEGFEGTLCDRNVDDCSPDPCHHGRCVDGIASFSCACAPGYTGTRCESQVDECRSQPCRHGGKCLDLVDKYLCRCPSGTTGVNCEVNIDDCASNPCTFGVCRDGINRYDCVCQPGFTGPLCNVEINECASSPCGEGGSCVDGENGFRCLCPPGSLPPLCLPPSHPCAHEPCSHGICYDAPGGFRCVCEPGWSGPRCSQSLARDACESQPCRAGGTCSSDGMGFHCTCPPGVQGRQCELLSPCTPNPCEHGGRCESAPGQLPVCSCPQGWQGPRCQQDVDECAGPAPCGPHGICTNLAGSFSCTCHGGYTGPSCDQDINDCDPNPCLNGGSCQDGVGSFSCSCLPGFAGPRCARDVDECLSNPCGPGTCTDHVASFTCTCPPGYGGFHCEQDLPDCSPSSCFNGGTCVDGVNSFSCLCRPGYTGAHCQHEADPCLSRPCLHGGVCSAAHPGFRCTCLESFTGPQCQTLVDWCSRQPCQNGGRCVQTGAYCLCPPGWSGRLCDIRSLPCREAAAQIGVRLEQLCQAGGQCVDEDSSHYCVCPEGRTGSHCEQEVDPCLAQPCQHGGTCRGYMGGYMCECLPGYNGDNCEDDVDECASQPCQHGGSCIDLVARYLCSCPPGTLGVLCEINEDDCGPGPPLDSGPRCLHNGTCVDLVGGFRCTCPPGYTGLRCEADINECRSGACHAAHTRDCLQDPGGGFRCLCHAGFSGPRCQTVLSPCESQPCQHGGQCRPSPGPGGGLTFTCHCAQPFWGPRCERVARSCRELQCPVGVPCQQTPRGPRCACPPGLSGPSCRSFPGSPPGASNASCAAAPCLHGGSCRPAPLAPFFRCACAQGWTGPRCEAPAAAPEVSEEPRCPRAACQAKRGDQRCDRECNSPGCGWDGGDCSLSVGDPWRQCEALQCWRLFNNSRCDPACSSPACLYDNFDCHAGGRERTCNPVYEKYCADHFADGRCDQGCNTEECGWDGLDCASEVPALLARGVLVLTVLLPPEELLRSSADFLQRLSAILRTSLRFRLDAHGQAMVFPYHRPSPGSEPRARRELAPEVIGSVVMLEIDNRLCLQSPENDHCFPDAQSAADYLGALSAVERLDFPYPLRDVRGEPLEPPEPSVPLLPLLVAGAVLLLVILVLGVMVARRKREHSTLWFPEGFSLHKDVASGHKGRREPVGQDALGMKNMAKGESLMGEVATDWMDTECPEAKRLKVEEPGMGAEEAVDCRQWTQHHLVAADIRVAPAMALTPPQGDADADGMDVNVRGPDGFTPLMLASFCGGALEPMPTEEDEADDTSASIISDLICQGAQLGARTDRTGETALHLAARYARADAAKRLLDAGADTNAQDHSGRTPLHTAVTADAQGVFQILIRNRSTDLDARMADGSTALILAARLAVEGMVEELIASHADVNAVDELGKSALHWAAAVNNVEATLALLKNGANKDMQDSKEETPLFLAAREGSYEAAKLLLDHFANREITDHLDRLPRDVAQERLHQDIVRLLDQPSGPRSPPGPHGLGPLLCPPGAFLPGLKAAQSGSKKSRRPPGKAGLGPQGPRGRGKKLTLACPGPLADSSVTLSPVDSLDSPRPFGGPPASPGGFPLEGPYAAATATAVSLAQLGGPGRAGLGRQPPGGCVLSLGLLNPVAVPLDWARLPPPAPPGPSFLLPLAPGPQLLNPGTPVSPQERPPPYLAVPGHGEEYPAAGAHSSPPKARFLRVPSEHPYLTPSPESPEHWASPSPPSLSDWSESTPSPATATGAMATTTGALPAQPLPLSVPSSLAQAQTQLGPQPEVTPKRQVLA

`CC1O[C@H]2C3=C(C(=O)[C@@H]4O[C@@H]4[C@H]3O)[C@@H]1C1[C@@H](C)OC=C3[C@H](O)C4O[C@@H]4C(=NOCc4ccccc4)[C@]312` (stereo not given in full): the composite z-score in assay [1] was -0.379; in [2], -0.488; in [3], -0.166; in assay [4] it was 0.0246; in [5], 0.112; in [6], -0.505. The composite z-score in assay [7] was -0.0339; in [9] it was -0.123; in assay [10], -0.216; in assay [11], -0.543; in [15] it was 0.578; in assay [17], -0.192. Also, the composite z-score is 0.521 in assay [18], -0.128 in assay [19] and -0.148 in [20]. The z-score was -1.15 (inactive) in assay [8]; 0.247 (inactive) in [12]; -0.602 (inactive) in assay [13]; 0.089 (inactive) in [14]; -0.42 (inactive) in assay [16].

For `CCOC(=O)[C@H](Cc1ccccc1)NC(=O)CCC1CC(OC(=O)NCCc2ccc(F)cc2)CC2(CCCC(COC(=O)NCCOC)O2)O1` (stereo not given in full), the composite z-score in [1] is -0.584; in [2] it was 0.114; in assay [3] it was -0.0291; in assay [4], 0.868; in [5], 1.04; in assay [6], 0.326. In addition, the composite z-score in assay [7] is 1.11; in assay [9], 0.169; in assay [10], -0.248; in assay [11], 1.46; in assay [15], 1.73; in [17] it was -0.147. Further, the composite z-score in assay [18] worked out at 0.325; in [19], 0.796; in assay [20], 0.153. Moreover, the z-score is 0.753 (inactive) in assay [8]; 0.197 (inactive) in assay [12]; 0.143 (inactive) in assay [13]; -0.16 (inactive) in assay [14]; 0.769 (inactive) in assay [16].

Regarding `CCOC(=O)[C@H](CC(C)C)NC(=O)CCC1CC(OC(=O)NCCc2ccc(F)cc2)CC2(CCCC(COC(=O)NCCc3ccccc3OC)O2)O1` (stereo not given in full), the composite z-score in [1] was -0.329; in assay [2], 0.0726; in [3], -0.0806; in assay [4], 0.363; in assay [5], 0.41; in assay [6] it was 1.08. The composite z-score in [7] is 0.577; in assay [9] it was 0.216; in [10], -0.134; in assay [11], 1.15; in [15], 1.73; in assay [17] it was -0.19. Further, the results for the composite z-score in assay [18], in assay [19] and in assay [20] were 0.718, 1.12 and 0.0004, respectively. Also, the z-score is 0.617 (inactive) in assay [8]; 0.217 (inactive) in assay [12]; 1.02 (inactive) in [13]; 0.471 (inactive) in assay [14]; -0.0351 (inactive) in assay [16].

For `CCOC(=O)[C@H](CC(C)C)NC(=O)CCC1CC(OC(=O)NCc2cccc3ccccc23)CC2(CCCC(COC(=O)NCCOC)O2)O1` (stereo not given in full), the composite z-score in [1] is -0.56; in assay [2] it was 0.071; in assay [3] it was -0.0216; in [4], 0.482; in [5], 1.36; in assay [6], 1.27. Besides, the composite z-score in assay [7] was 0.931; in [9], 0.754; in assay [10], -0.214; in [11] it was 1.5; in [15], 2.7; in assay [17], -0.0633. The composite z-score turned out to be 0.607 in assay [18], 1.08 in [19] and 0.0576 in assay [20]. The z-score in assay [8] was -0.0725 (inactive); in assay [12] it was -1.43 (inactive); in assay [13], -0.837 (inactive); in [14], -1.09 (inactive); in [16], -0.157 (inactive).

In the case of `CCC(=O)[C@@]1(O)C(=O)N2C(=C3C(=O)OCC[C@@H]31)N(Cc1ccccc1)C(C)=C(C(=O)OC)[C@H]2c1ccccc1`, the composite z-score in assay [1] is -0.268; in assay [2] it was 0.364; in assay [3] it was -0.167; in assay [4] it was 0.342; in assay [5], 0.355; in assay [6], -0.13. Further, the composite z-score in [7] is 0.0811; in assay [9], 0.179; in [10], 0.176; in assay [11] it was 0.374; in assay [15], 0.399; in assay [17], -0.232. Further, the composite z-score is 0.644 in [18], 0.367 in assay [19] and -0.0059 in assay [20]. In addition, the z-score in assay [8] is 0.105 (inactive); in [12], 0.725 (inactive); in [13], -0.612 (inactive); in assay [14] it was 0.0739 (inactive); in assay [16], 0.568 (inactive).

Source of the values: PubChem BioAssay.
